The panel holds about 83,000 compounds, 20% with a hit somewhere; the sample as a whole holds those more often.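 Interpretation: 100, growth as untreated; towards 0, rising growth inhibition; 0, no net growth; 0 to -100, cell death. Compounds scoring below 10 were considered active.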 Calls of active or inactive are those of the source.
Columns and labels:
Assay in all cases: NCI-60 one-dose screen, 48 h (100 = growth as untreated, 0 = no growth, -100 = all killed)
Settings in all cases: 10 µM unless noted
[1] = test system: NCI-H23 lung
[2] = test system: NCI-H226 lung
[3] = test system: NCI-H322M lung
[4] = test system: HOP-62 NSCLC
[5] = test system: NCI-H460 lung
[6] = test system: HOP-92 NSCLC
[7] = test system: NCI-H522 lung
[8] = test system: A549/ATCC NSCLC
[9] = test system: 786-0 renal
[10] = test system: COLO 205 colon

Measured: growth

COc1cc2c(cc1OCCCCN1CCN(CC(=O)Nc3ccc(Cl)cc3C(=O)c3ccccc3Cl)CC1)N=CC1CCCN1C2=O (stereo not given)
active: [1] -14% | [2] -88.1% | [3] -64% | [4] -88.8% | [5] -56.2% | [6] -85.6% | [7] -83.4% | [8] -69.5% | [9] -94.2% | [10] -61.4%

CCc1cc2c(c3ccc(C(=O)CBr)cc13)CCCC2
inactive: [1] 89.1% | [2] 92.2% | [3] 77.5% | [4] 91.6% | [5] 109% | [6] 109% | [7] 88.3% | [8] 93% | [9] 99.7% | [10] 102%

COC(=O)[C@@H](OC)[C@@H]1Cc2cc3cc(OC4CC(OC5CC(O)C(O)C(C)O5)C(O)C(C)O4)c(C)c(O)c3c(O)c2C(=O)[C@H]1OC1CC(OC2CC(OC3CC(C)(O)C(O)C(C)O3)C(O)C(C)O2)C(O)C(C)O1 (stereo not given in full)
active: [1] -47.3% | [2] -41.9% | [4] 6.33% | [5] 4.95% | [6] -15.6% | [7] -30.3% | [8] 8.71% | [9] 9.07% | [10] -37.2%
inactive: [3] 12.3%

O=C(c1ccc(/C=C/c2n[nH]c3ccccc23)cc1)N1CCNCC1
inactive: [1] 24.8% | [3] 33.5% | [4] 16.5% | [5] 10.7% | [7] 36.2% | [8] 22.4% | [9] 37.7%
active: [2] 3.94% | [6] -3.02% | [10] -42%

O=C(Nc1cnn2ccc(N3CCC[C@@H]3c3cc(F)ccc3F)nc12)N1CC[C@H](O)C1
inactive: [1] 87.8% | [2] 93.8% | [3] 104% | [4] 71.8% | [5] 84.1% | [6] 89.5% | [7] 70.5% | [8] 72.4% | [9] 91% | [10] 71.6%

CCN(CC)CCN1C(=O)c2cccc3c(-c4ccc5c(c4)ncn5C4CCCCC4)ccc(c23)C1=O
active: [2] -29.9% | [4] 8.72% | [5] -30.9% | [6] -7.68% | [9] -46.1% | [10] -20.4%
inactive: [1] 20.2% | [3] 43.2% | [7] 21.3% | [8] 18.8%

CCOC(=O)Sc1ncnc2nc[nH]c12
active: [7] -18.8%
inactive: [1] 64.8% | [2] 37.4% | [3] 40.4% | [4] 17.2% | [5] 71.8% | [6] 12.2% | [8] 104% | [9] 18% | [10] 103%

Nc1nc(=S)c2ncn(C3OC(COC(=O)c4ccc(Cl)cc4)C(OC(=O)c4ccc(Cl)cc4)C3OC(=O)c3ccc(Cl)cc3)c2[nH]1 (stereo not given)
inactive: [1] 91.9% | [2] 86.9% | [3] 97.8% | [4] 106% | [5] 91.1% | [6] 82.7% | [7] 86.8% | [8] 98% | [9] 84.4% | [10] 123%

Cc1cc(O)c2c(c1)C1OC(=O)CCCCCN1C1=C2C(=O)c2cccc(OC3CC(O)C(O)C(C)O3)c2C1=O (stereo not given)
inactive: [1] 79.8% | [2] 118% | [3] 94.7% | [4] 123% | [5] 65.3% | [6] 134% | [7] 34.1% | [8] 59.9% | [9] 101% | [10] 53.3%

COc1ccc(-c2cc3c(oc2=O)-c2ccccc2OC3OC(C)=O)cc1 (stereo not given)
inactive: [1] 93.4% | [2] 94.3% | [3] 100% | [4] 98.8% | [5] 104% | [6] 83.5% | [7] 88% | [8] 93.3% | [9] 91.3% | [10] 97.4%

COCCOc1cnc2ccn([C@H](C)c3nnc4c(F)cc(-c5cnn(C)c5)cn34)c(=O)c2c1
inactive: [1] 51.1% | [2] 68.8% | [3] 59.2% | [4] 89.2% | [5] 75.6% | [6] 85.3% | [7] 87.7% | [8] 65.7% | [9] 108% | [10] 106%

CC(C)[C@@H]1CC[C@@H]2[C@@H]1[C@H](OC(=O)/C=C/c1ccccc1)[C@]1(C(C)C)C[C@@H](OC(=O)CO)[C@@]2(C)O1
inactive: [1] 83.1% | [2] 63.2% | [3] 105% | [4] 87.4% | [5] 89.3% | [6] 68.6% | [7] 65.9% | [8] 71.4% | [9] 78.1% | [10] 84.6%

CNC(=O)c1cc(Oc2ccc(NC(=O)Nc3ccc(Cl)c(C(F)(F)F)c3)c(F)c2)ccn1
active: [1] -25.8% | [2] -16.8% | [3] -13.4% | [4] -48.1% | [5] -35.4% | [6] -20.1% | [7] -69.3% | [8] -2.14% | [9] 3.58% | [10] -59%

Cc1cc(Nc2cc(N3CCN(C)CC3)nc(Sc3ccc(NC(=O)C4CC4)cc3)n2)n[nH]1
inactive: [1] 38.2% | [2] 36.3% | [3] 58.8% | [4] 18.4% | [5] 14.1% | [6] 12.1% | [7] 24.1% | [8] 20.6% | [9] 48.4%
active: [10] -29.3%

CN(C[C@@H]1COCCO1)S(=O)(=O)Nc1ccc2ccc3ncc(-c4cnn(C)c4)cc3c(=O)c2c1
inactive: [1] 30.6% | [2] 40.9% | [3] 26.3% | [4] 36.4% | [5] 35% | [6] 16.9% | [7] 11.2% | [8] 48.1% | [9] 41.3% | [10] 49.3%

COc1cnc2c(c1)C(=O)c1c-2n(CCCN2CCC(O)CC2)c(=O)c2cc(Cl)ccc12
active: [5] -60.8% | [8] -65.8% | [9] 4.34%
inactive: [1] 11.8% | [2] 39.3% | [3] 46.4% | [4] 23.6% | [6] 77.3% | [7] 32.4% | [10] 47.1%

N[C@@H]1CCCN(c2c(/C=C3\SC(=O)NC3=O)cccc2-c2ccccc2)C1
inactive: [1] 66% | [2] 59.1% | [3] 64.3% | [5] 75.9% | [6] 27.9% | [7] 49.7% | [8] 52.6% | [9] 82.8% | [10] 45.4%
active: [4] 1.79%

CCc1nc(C(N)=O)c(Nc2ccc(N3CCC(N4CCN(C)CC4)CC3)c(OC)c2)nc1NC1CCOCC1
inactive: [1] 32.5% | [2] 38.2% | [3] 43.3% | [4] 16.9% | [5] 17.2% | [8] 12.4% | [9] 10.2%
active: [6] -25.2% | [7] 1.52% | [10] -46.5%

N#CC1(C#N)C(c2cccs2)NC(c2cccs2)C1(C#N)C#N (stereo not given)
inactive: [1] 95% | [2] 102% | [3] 98% | [4] 95% | [5] 110% | [6] 113% | [7] 95.9% | [8] 100% | [9] 101% | [10] 106%

O=[N+]([O-])c1cc(Br)cc2c1[nH]c1ccc(Br)cc12
inactive: [1] 58% | [2] 53.9% | [3] 58% | [4] 39.2% | [5] 73.5% | [6] 44.2% | [7] 63.5% | [8] 52.3% | [9] 44.3% | [10] 52.1%

COC(=O)c1ccc2c(C(=Nc3ccc(N(C)C(=O)CN4CCN(C)CC4)cc3)c3ccccc3)c(O)[nH]c2c1
inactive: [1] 67.8% | [2] 47% | [3] 58.8% | [4] 38.8% | [5] 92% | [6] 18.4% | [7] 39.1% | [8] 45.8% | [9] 41.4% | [10] 34%

O=C(Nc1cccc([N+](=O)[O-])c1)c1ccc(Cl)c(Cl)c1
inactive: [1] 59.3% | [2] 43.3% | [3] 69.7% | [5] 77.6% | [6] 51.6% | [7] 60% | [8] 68.3% | [9] 67.4% | [10] 89.7%
active: [4] 7.13%

C=CCN1C(=O)c2cccc3c(-c4ccc5c(c4)ncn5C4CCCCC4)ccc(c23)C1=O
inactive: [1] 50.5% | [2] 44.8% | [3] 93.9% | [4] 67.1% | [5] 58.2% | [6] 32.4% | [7] 52% | [8] 58.3% | [9] 58.8% | [10] 47%

CN(N)c1nc2sc3c(c2c(=O)[nH]1)CCCC3
inactive: [1] 93.5% | [2] 101% | [3] 96.9% | [4] 76.6% | [5] 104% | [6] 107% | [7] 89.2% | [8] 81.1% | [9] 98.2% | [10] 100%

COc1cc2c(Nc3ccc(Br)cc3F)ncnc2cc1OCC1CCN(C)CC1
inactive: [1] 52.5% | [2] 57.5% | [4] 19.5% | [5] 39.9% | [8] 22.9% | [9] 15.3%
active: [3] 6.72% | [6] -12.9% | [7] -31.3% | [10] -13.9%

O=C1CC(c2cccc(F)c2)c2c(n[nH]c2-c2ccc(Cl)cc2)N1 (stereo not given)
inactive: [1] 80.4% | [2] 80.7% | [3] 81.9% | [4] 65.7% | [5] 106% | [6] 83.6% | [7] 61.5% | [8] 61.4% | [9] 89.7% | [10] 104%

From PubChem BioAssay (NCI)
